Assay results reported in PubChem BioAssay (EPA / NIEHS).
Where “and” joins values, the source holds several entries; their conditions need not be identical. Equal entries are not always repeated. Inconclusive results are not listed. The source holds several records for some structures; these can differ, active in one and inactive in another. Calls of active or inactive are those of the source. Rule for the calls, unless noted: active = hit-call score of the fitted dose curve at least 0.9, where 1 is the maximum; inactive = score below 0.9.

Legend:
[1] = molecular target: Estrogen-related receptor gamma (Homo sapiens) (UniProt P62508); assay: ATG_ERRg_TRANS: Attagene TRANS-FACTORIAL HepG2 Assay for human Estrogen-Related Receptor gamma (ERRg) (AID 2282977; active = hit-call score of the fitted dose curve at least 0.9, where 1 is the maximum;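 note: hits increase reporter signal over DMSO so potencies reflect activators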); details: HepG2 Attagene TRANS reporter, ERRg transactivation
Method in brief: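 Transfect HepG2 with multiple GAL4-UAS reporter transcription units; dose chemicals 24 h; isolate RNA, reverse-transcribe with oligo(dT), PCR-amplify, label with 6-FAM, digest with HpaI; size fragments by capillary electrophoresis. DMSO serves as negative control.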

[2] = molecular target: Glucocorticoid receptor (Homo sapiens) (UniProt P04150); assay: ATG_GR_TRANS: Attagene TRANS-FACTORIAL HepG2 Assay for human Glucocorticoid Receptor (GR) (AID 2282978; active = hit-call score of the fitted dose curve at least 0.9, where 1 is the maximum;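 note: activators score as hits since higher reporter transcript over DMSO is fitted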); details: HepG2 Attagene TRANS GR reporter, mRNA transcription
Method in brief: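 After 24 h incubation with test chemical, transfected HepG2 cells were lysed for RNA; reporter cDNA was amplified, FAM-labelled, HpaI-digested and sized on a capillary analyser. Signal gain relative to DMSO was scored.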

[3] = molecular target: Bile acid receptor (Homo sapiens) (UniProt Q96RI1); assay: ATG_FXR_TRANS: Attagene TRANS-FACTORIAL HepG2 Assay for Farnesoid X Receptor (FXR) (AID 2282979; active = hit-call score of the fitted dose curve at least 0.9, where 1 is the maximum;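 note: hits raise reporter mRNA above DMSO so AC50 marks FXR activation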); details: HepG2 Attagene TRANS FXR-GAL4 reporter transcription
Method in brief: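 Read-out: fluorescent reporter transcripts quantified by capillary electrophoresis after RT-PCR of total RNA. Source cells were HepG2 transiently carrying chimeric NR-GAL4 plus GAL4-UAS reporter units, dosed 24 h. Activity fitted upward relative to DMSO baseline.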

[4] = molecular target: Oxysterols receptor LXR-alpha (Homo sapiens) (UniProt Q13133); assay: ATG_LXRa_TRANS: Attagene TRANS-FACTORIAL HepG2 Assay for human Liver X Receptor alpha (LXRa) (AID 2282980; active = hit-call score of the fitted dose curve at least 0.9, where 1 is the maximum); details: HepG2 Attagene TRANS reporter, LXRa transactivation
Method in brief: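 Read-out: reporter transcript levels by RT-PCR plus capillary electrophoresis, fluorescence intensity. Transiently transfected HepG2, exogenous NR-GAL4 chimera, GAL4-UAS reporters; 24 h compound exposure. Activity = increase over DMSO negative control.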

[5] = ATG_M_06_TRANS: Attagene TRANS-FACTORIAL HepG2 Assay for M06 Transcription Factor (Internal Marker) (AID 2282983; active = hit-call score of the fitted dose curve at least 0.9, where 1 is the maximum); details: HepG2 Attagene TRANS M06 internal marker reporter
Method in brief: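 After a 24 h chemical treatment of transfected HepG2, RNA underwent DNase I treatment, reverse transcription and reporter-specific PCR; labelled, HpaI-digested products were sized by capillary electrophoresis. Signal increase relative to DMSO defined activity.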

[6] = ATG_M_32_TRANS: Attagene TRANS-FACTORIAL HepG2 Assay for M32 Transcription Factor (Internal Marker) (AID 2282984; active = hit-call score of the fitted dose curve at least 0.9, where 1 is the maximum;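 note: transcript level of a background control reporter unit measured by RT-PCR and capillary electrophoresis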); details: HepG2 Attagene TRANS M32 internal marker reporter
Method in brief: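 Measures reporter mRNA induction in human HepG2 liver cells after 24 h chemical treatment. Transcripts from transiently transfected GAL4-UAS reporter units are amplified, fluorescently labelled and sized by capillary electrophoresis; gain of signal relative to DMSO.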

[7] = molecular target: Nuclear receptor subfamily 4 group A member 2 (Homo sapiens) (UniProt P43354); assay: ATG_NURR1_TRANS: Attagene TRANS-FACTORIAL HepG2 Assay for human Nuclear Receptor Related Protein 1 (NURR1) (AID 2282985; active = hit-call score of the fitted dose curve at least 0.9, where 1 is the maximum); details: HepG2 Attagene TRANS reporter, mRNA readout
Method in brief: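 Transient transfection of HepG2, human liver cells, with multiple GAL4-UAS reporter transcription units. Cells dosed 24 h, RNA isolated, reverse-transcribed, PCR-amplified, FAM-labelled, HpaI-digested, sized by capillary electrophoresis. DMSO served as negative control.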

[8] = molecular target: Transcriptional activator Myb (Homo sapiens) (UniProt P10242); assay: ATG_Myb_CIS: Attagene CIS-FACTORIAL HepG2 Assay for human Myeloblastosis (Myb) Proto-Oncogene Transcription Factor (AID 2282986); details: HepG2 Attagene CIS-FACTORIAL Myb reporter transcription; actives raise or lower the signal
Method in brief: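 After 24 h of compound dosing, total RNA from transfected HepG2 cells is reverse-transcribed and the reporter sequences amplified, labeled and separated by capillary electrophoresis. Values come from bidirectional fitting against DMSO.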

[9] = molecular target: Nuclear respiratory factor 1 (Homo sapiens) (UniProt Q16656); assay: ATG_NRF1_CIS: Attagene CIS-FACTORIAL HepG2 Assay for human Nuclear Respiratory Factor 1 (NRF1) Orphan Gene (AID 2282987); details: HepG2 NRF1 cis-element reporter, Attagene multiplex; actives raise or lower the signal
Method in brief: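 Measured: fluorescent reporter-specific RT-PCR products from transfected HepG2 cells, separated by capillary electrophoresis. Exposure lasted 24 h. Analysis used bidirectional curve fitting with DMSO as negative control.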

[10] = ATG_NFI_CIS: Attagene CIS-FACTORIAL HepG2 Assay for human Nuclear Factor I (NFI) (AID 2282989); details: HepG2 cis-regulatory reporter, NFI response element transcription; actives raise or lower the signal
Method in brief: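 Cells: human liver HepG2, transiently transfected with promoter-regulated reporter transcription units. Exposure 24 h. Detection: fluorescent RT-PCR products separated by capillary electrophoresis, normalised to DMSO negative control.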

[11] = molecular target: Myc proto-oncogene protein (Homo sapiens) (UniProt P01106); assay: ATG_Myc_CIS: Attagene CIS-FACTORIAL HepG2 Assay for human Myelocytomatosis (Myc) Proto-Oncogene Transcription Factor (AID 2282990); details: HepG2, Attagene cis-reporter transcription factor activity; actives raise or lower the signal
Method in brief: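 HepG2, transient MRTU transfection (cis promoters, endogenous TFs); 24 h dosing; TriZol RNA → oligo(dT) RT → PCR → 6-FAM primer extension → HpaI cut → CE. Bidirectional fit vs DMSO.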

[12] = ATG_NF_kB_CIS: Attagene CIS-FACTORIAL HepG2 Assay for human Nuclear Factor Kappa B (NF-kB) (AID 2282991); details: HepG2 Attagene cis-factorial NF-kB reporter mRNA; actives raise or lower the signal
Method in brief: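 Fluorescence of labelled RT-PCR products separated by capillary electrophoresis gives reporter mRNA levels from transfected HepG2 cells exposed 24 h; values are fitted in both directions relative to DMSO.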

[13] = ATG_NRF2_ARE_CIS: Attagene CIS-FACTORIAL HepG2 Assay for human Nuclear Factor Erythroid 2 Related Factor 2 (NFR2) response to Antioxidant Response Elements (ARE) (AID 2282992); details: HepG2 Attagene ARE/NRF2 reporter, transcription factor activity; actives raise or lower the signal
Method in brief: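 Cis-factorial assay: transfected HepG2 reporter library, 24 h dosing, mRNA readout via RT-PCR/CE; DMSO-referenced bidirectional analysis.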

[14] = ATG_Oct_MLP_CIS: Attagene CIS-FACTORIAL HepG2 Assay for human Octamer-Binding Transcription Factor (Oct) (AID 2282993); details: HepG2 Attagene cis-factorial Oct reporter, mRNA; actives raise or lower the signal
Method in brief: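 HepG2, transient MRTU transfection, cis promoter elements; 24 h dosing; RT-PCR/CE fluorescence read-out of reporter mRNA; fit both directions vs DMSO.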

[15] = molecular target: Cellular tumor antigen p53 (Homo sapiens) (UniProt P04637); assay: ATG_p53_CIS: Attagene CIS-FACTORIAL HepG2 Assay for human p53 Transcription Factor (AID 2282994); details: HepG2 p53 cis-element reporter, Attagene mRNA; actives raise or lower the signal
Method in brief: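 Using HepG2 hepatoma cells carrying cis-acting multiplexed reporters, mRNA induction is detected after a 24 h exposure. Gain- and loss-of-signal responses are fitted relative to DMSO-treated cells.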

[16] = molecular target: Oxysterols receptor LXR-beta (Homo sapiens) (UniProt P55055); assay: ATG_LXRb_TRANS: Attagene TRANS-FACTORIAL HepG2 Assay for human Liver X Receptor beta (LXRb) (AID 2282981; active = hit-call score of the fitted dose curve at least 0.9, where 1 is the maximum); details: HepG2 Attagene TRANS GAL4-LXRb reporter, mRNA
Method in brief: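 Transient transfection HepG2 (multiplexed RTUs, GAL4-UAS); NR-Gal4 chimera; 24 h exposure; RNA → RT-PCR → 6-FAM primer extension → HpaI → CE; increase vs DMSO.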

[17] = molecular target: Hepatocyte nuclear factor 4-alpha (Homo sapiens) (UniProt P41235); assay: ATG_HNF4a_TRANS: Attagene TRANS-FACTORIAL HepG2 Assay for human Hepatocyte Nuclear Factor 4 alpha (HNF4a) (AID 2282982; active = hit-call score of the fitted dose curve at least 0.9, where 1 is the maximum); details: HepG2 HNF4a transactivation reporter, mRNA readout
Method in brief: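 Readout is fluorescent reporter-transcript fragments resolved by capillary electrophoresis after RT-PCR from HepG2 cells dosed for 24 h. Cells carried transfected GAL4-UAS reporter constructs measuring exogenous NR-GAL4 chimera activity; DMSO served as baseline.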

[18] = BSK_3C_TissueFactor: BioMAP Diversity Plus: 3C Assay for Tissue Factor Biomarker Activity (AID 2282997); details: BioMAP 3C HUVEC, tissue factor biomarker readout; actives raise or lower the signal
Method in brief: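 Human vascular primary cells (umbilical vein endothelium) received test chemical; Tissue Factor was determined by ELISA at 24 h, and both gain and loss of signal versus DMSO were fitted.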

[19] = BSK_3C_uPAR: BioMAP Diversity Plus: 3C Assay for Urokinase-type plasminogen activator receptor (uPAR) Biomarker Activity (AID 2282998); details: BioMAP 3C HUVEC, uPAR biomarker ELISA; actives raise or lower the signal
Method in brief: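 A multiplexed primary-cell system built on human umbilical vein endothelium was used, with chemical present for 24 h before reading. Cell-surface uPAR was detected by ELISA; signal change in either direction counted against DMSO.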

[20] = BSK_3C_VCAM1: BioMAP Diversity Plus: 3C Assay for Vascular cell adhesion molecule 1 (VCAM1) Biomarker Activity (AID 2282999); details: BioMAP 3C HUVEC, VCAM1 ELISA, cytokine-stimulated; actives raise or lower the signal
Method in brief: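 Endothelial cells from human umbilical vein are treated with test chemical. At 24 h, VCAM-1 is measured by ELISA, and responses in either direction are fitted relative to DMSO.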

Measured: AC50

Sequence of Myc proto-oncogene protein (Homo sapiens) (P01106 whole entry, looked up): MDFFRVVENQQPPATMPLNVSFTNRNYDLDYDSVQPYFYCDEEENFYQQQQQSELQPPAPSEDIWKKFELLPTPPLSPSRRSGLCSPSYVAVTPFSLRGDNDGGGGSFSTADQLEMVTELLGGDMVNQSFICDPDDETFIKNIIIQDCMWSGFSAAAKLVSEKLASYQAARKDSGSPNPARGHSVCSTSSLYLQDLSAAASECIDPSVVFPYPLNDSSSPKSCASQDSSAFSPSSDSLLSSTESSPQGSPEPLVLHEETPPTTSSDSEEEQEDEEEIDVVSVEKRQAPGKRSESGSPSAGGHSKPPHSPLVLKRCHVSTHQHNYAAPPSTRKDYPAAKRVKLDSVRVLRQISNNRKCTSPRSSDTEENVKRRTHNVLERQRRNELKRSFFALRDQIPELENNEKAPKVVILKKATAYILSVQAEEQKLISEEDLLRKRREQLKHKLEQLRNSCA
Sequence of Cellular tumor antigen p53 (Homo sapiens) (P04637 whole entry, looked up): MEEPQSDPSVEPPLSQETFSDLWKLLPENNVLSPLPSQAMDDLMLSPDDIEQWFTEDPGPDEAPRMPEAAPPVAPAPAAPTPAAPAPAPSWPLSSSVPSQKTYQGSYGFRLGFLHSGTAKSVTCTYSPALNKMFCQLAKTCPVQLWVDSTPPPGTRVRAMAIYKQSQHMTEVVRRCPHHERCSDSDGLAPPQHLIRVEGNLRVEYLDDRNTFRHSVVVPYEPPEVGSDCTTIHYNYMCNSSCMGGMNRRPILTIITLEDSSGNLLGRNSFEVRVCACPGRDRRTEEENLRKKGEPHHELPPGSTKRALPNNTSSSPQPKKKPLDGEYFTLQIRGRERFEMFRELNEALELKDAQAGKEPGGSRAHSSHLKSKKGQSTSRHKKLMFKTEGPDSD
Sequence of Transcriptional activator Myb (Homo sapiens) (P10242 whole entry, looked up): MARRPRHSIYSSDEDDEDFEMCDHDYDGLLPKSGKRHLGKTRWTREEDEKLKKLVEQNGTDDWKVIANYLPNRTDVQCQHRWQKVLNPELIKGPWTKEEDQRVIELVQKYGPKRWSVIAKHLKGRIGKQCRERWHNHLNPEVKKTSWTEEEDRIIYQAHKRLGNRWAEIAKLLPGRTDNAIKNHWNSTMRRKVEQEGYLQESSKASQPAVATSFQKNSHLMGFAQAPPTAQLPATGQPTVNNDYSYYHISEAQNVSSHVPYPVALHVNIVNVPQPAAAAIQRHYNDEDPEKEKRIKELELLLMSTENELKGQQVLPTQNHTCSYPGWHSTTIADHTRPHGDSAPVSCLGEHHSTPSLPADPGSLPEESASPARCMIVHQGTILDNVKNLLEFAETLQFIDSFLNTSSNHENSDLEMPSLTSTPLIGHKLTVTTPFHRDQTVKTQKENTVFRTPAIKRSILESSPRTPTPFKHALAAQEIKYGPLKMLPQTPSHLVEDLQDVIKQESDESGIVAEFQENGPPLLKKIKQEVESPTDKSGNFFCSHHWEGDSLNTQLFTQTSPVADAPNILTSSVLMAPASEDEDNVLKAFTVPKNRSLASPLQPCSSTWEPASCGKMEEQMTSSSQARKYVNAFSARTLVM
Sequence of Estrogen-related receptor gamma (Homo sapiens) (P62508 whole entry, looked up, the tested form may be a part): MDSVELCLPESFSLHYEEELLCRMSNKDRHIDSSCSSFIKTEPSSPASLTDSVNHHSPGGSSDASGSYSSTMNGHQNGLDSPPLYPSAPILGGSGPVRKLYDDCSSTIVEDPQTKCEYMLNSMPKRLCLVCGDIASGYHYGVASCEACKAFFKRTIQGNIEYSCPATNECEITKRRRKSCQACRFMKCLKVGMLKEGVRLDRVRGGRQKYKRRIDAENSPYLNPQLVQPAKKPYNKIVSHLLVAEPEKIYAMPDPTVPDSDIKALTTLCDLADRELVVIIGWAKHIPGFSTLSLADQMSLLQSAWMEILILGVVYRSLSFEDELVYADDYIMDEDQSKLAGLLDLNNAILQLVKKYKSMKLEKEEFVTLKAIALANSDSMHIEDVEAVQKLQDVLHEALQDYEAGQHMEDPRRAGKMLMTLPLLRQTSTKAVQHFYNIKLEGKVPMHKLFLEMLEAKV
Sequence of Nuclear receptor subfamily 4 group A member 2 (Homo sapiens) (P43354 whole entry, looked up, the tested form may be a part): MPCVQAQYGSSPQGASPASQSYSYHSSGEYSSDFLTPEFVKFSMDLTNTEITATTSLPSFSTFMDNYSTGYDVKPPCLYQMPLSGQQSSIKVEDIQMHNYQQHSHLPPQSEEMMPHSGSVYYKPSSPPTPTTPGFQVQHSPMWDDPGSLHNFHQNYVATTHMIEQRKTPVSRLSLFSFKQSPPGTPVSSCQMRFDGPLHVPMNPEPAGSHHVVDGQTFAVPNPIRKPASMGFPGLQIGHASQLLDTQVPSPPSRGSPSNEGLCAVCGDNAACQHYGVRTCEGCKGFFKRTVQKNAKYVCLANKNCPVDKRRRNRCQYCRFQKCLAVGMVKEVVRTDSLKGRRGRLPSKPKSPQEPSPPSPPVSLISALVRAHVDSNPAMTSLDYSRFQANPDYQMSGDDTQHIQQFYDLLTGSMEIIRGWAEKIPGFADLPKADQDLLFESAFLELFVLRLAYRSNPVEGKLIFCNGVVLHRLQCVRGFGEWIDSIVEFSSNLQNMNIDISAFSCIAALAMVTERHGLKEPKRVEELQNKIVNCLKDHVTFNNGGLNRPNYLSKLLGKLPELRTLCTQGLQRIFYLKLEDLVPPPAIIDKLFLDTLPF
Sequence of Nuclear respiratory factor 1 (Homo sapiens) (Q16656 whole entry, looked up): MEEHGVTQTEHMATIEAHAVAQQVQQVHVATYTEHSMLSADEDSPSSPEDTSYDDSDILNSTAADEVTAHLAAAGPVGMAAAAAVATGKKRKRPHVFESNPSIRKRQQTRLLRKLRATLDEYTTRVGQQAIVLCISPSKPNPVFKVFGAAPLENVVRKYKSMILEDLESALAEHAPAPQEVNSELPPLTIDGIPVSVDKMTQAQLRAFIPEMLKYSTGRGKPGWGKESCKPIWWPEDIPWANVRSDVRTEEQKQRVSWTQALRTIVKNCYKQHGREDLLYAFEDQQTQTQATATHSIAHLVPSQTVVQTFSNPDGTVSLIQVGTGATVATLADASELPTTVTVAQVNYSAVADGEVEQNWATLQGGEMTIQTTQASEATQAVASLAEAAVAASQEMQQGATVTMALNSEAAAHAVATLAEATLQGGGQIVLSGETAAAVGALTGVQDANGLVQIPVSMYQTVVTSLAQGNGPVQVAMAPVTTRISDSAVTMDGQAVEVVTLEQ
Sequence of Oxysterols receptor LXR-alpha (Homo sapiens) (Q13133 whole entry, looked up, the tested form may be a part): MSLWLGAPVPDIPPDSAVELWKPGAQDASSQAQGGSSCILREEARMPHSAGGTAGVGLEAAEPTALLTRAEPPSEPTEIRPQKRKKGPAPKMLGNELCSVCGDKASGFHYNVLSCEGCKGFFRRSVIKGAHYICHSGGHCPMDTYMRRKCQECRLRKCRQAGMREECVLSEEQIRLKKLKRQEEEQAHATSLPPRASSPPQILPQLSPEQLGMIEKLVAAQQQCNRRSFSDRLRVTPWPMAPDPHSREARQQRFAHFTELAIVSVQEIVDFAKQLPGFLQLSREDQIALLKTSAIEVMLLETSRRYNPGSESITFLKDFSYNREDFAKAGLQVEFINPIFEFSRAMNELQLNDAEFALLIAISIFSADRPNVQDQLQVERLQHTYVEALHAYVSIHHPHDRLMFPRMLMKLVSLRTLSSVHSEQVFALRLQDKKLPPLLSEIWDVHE
Sequence of Glucocorticoid receptor (Homo sapiens) (P04150 whole entry, looked up): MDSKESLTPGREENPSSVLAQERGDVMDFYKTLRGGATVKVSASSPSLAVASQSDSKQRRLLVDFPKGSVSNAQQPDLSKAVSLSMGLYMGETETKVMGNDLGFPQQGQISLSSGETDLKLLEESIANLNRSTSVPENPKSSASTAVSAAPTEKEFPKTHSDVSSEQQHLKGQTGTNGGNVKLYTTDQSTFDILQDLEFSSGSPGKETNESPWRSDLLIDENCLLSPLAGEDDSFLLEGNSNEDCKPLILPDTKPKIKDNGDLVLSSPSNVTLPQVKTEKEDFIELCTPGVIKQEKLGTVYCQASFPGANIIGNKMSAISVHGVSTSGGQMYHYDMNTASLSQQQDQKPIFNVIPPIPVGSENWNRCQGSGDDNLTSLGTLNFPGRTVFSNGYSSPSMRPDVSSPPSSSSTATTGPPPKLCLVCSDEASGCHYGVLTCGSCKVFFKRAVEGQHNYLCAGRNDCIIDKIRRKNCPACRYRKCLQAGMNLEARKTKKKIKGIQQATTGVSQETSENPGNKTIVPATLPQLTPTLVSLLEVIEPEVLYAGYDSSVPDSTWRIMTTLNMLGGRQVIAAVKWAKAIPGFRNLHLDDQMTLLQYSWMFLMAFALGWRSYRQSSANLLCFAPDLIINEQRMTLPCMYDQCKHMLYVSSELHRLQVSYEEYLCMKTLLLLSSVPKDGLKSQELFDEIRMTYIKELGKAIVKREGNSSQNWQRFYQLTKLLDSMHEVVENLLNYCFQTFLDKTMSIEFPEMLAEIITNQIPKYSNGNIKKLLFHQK
Sequence of Hepatocyte nuclear factor 4-alpha (Homo sapiens) (P41235 whole entry, looked up, the tested form may be a part): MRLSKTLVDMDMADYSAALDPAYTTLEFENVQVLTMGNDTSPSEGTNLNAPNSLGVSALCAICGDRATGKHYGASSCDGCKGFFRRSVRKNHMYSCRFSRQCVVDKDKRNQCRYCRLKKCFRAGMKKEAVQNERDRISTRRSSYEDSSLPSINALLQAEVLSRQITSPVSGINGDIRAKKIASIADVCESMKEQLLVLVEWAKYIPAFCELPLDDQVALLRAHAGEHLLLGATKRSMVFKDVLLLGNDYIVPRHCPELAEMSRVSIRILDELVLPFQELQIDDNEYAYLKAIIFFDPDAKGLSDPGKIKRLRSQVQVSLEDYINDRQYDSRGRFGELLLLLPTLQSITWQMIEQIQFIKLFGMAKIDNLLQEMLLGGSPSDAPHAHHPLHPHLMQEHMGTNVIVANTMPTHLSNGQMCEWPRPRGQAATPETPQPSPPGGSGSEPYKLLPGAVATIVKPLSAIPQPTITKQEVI

O=C1CCC(=O)N1
not listed: [16] | [17] | [18] | [19] | [20]
inactive: all other assays above

ClCCOCCOCCCl
active: [13] 54.7 µM
not listed: [2] | [3] | [4] | [6] | [12] | [18] | [19] | [20]
inactive: all other assays above

Cc1cccc(C)c1
inactive: [1] | [2] | [4] | [5] | [7] | [8] | [9] | [10] | [11] | [13] | [14]

CCCCC1CCCCC(=O)O1 (stereo unspecified)
not listed: [3] | [4] | [6] | [7] | [12] | [18] | [19] | [20]
inactive: all other assays above

CC(=O)N(C)C
inactive: [1] | [2] | [8] | [11] | [14] | [15]

O=S1(=O)CC(Cl)(Cl)C(Cl)(Cl)C1
active: [13] 0.485 µM | [15] 2.67 µM | [18] 0.556 µM | [19] 0.695 µM | [20] 0.618 µM
not listed: [4] | [5] | [12]
inactive: all other assays above

N#CCCCC(C#N)CCC#N (stereo unspecified)
not listed: [2] | [3] | [4] | [6] | [17] | [18] | [19] | [20]
inactive: all other assays above

C[C@]12CC[C@@H]3c4ccc(O)cc4CC[C@H]3[C@@H]1CC[C@@H]2O
inactive: [1] | [2] | [4] | [16] | [17] | [5] | [6] | [7] | [8] | [9] | [10] | [11] | [13] | [14] | [15] | [20]
active: [10] 146 µM | [15] 19.8 µM and 21.3 µM and 12.8 µM | [18] 20 µM | [19] 11.9 µM

O=C(O)c1ccccc1O
inactive: [1] | [16] | [6] | [8] | [9] | [10] | [11] | [13] | [14]

O=C1CCCCCCCCCCCC(=O)OCCO1
not listed: [3] | [4] | [5] | [12] | [15] | [18] | [19] | [20]
inactive: all other assays above
